Source: PubChem BioAssay
In the library only some 3.8% were active in any assay of this set; here they are far more common.
MBNL1-CUG inh – blocks human MBNL1 binding to CUG repeat RNA; Q9NR56; TR-FRET MBNL1-His/biotin-(CUG)12 binding, 665/545 ratio; Potency, µM (doses to about 57.5 µM), for inactives: at the top dose activity change, negative = inhibition, usual class: inhibitors; hit rate 0.036% among 280,000; AID 2675; active = well fitted inhibition curve with a large enough effect in the signal ratio, with a control signal flat, not every such curve was filed as active; inconclusive = small, poorly fitted or top-dose-only effect, or effect the other way, or a change in a side signal; inactive = no such curve, though single readings can be large or run the other way; the % refers to the signal ratio; note: potency is the fitted concentration of half-maximal effect; % is set by controls: 0 for no effect and ±100 for the full control effect
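Compound titration spanned 92 nM–58 uM against the MBNL1-His/biotin-(CUG)12 complex. After 60 min at room temperature with 5 nM streptavidin-XL665 and 0.055 ng/ul terbium anti-His, ratiometric 665/545 nm emission (Ex 340 nm) normalized to controls.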
KCNH2 WT inh – blocks the wildtype human KCNH2 potassium channel. Q12809. U2OS, BacMam KCNH2, thallium flux FluxOr; active compounds read low. hit rate 0.37% among 340,000. activity change, % at 1.84 µM;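 active = maximum activity change below -70%; inconclusive = maximum activity change between -70% and -50%; inactive = maximum activity change above -50%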; note: % is set by controls: 0 for no effect and ±100 for the full control effect
Target sequence (Q12809 whole entry, looked up): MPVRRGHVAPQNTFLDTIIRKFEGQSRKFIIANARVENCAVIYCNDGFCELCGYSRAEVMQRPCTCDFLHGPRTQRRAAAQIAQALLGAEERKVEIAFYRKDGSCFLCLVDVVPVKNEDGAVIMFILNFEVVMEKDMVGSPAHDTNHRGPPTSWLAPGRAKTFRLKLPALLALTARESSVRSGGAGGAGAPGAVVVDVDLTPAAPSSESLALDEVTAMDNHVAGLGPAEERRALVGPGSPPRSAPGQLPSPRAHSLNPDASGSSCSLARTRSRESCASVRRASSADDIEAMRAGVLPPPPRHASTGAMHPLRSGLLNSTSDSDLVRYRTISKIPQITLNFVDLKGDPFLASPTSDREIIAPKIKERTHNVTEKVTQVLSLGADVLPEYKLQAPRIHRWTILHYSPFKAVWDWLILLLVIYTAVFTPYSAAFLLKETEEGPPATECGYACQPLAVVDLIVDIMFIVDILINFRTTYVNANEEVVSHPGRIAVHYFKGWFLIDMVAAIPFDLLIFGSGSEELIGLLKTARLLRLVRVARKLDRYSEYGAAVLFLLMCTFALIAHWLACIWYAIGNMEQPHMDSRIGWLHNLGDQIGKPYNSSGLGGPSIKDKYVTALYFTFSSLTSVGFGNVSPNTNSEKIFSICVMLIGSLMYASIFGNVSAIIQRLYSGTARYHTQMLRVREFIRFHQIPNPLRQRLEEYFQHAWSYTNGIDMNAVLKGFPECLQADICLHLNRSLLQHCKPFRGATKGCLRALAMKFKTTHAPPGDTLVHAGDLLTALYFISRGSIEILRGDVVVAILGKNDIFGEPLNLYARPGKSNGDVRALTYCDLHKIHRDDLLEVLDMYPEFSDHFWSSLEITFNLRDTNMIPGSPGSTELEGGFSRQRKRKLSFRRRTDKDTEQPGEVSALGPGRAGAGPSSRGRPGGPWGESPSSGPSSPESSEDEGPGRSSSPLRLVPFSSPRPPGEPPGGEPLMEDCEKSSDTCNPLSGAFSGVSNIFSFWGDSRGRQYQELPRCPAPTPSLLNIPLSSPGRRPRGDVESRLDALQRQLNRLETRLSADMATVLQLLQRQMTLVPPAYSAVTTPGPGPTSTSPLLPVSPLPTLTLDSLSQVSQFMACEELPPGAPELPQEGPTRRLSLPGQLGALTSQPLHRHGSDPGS
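U2OS cells transduced with wild-type KCNH2 virus are loaded with FluxOr dye for 45 min, and thallium flux is measured in kinetic reads before and after stimulation buffer. Rate constants are normalized to DMSO controls.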
CBFb-RUNX1 inh – inhibitors of human CBF-beta and RUNX1 interaction; Q01196+Q13951; AlphaScreen CBFb-His/RUNX1-biotin binding, biochemical; AID 1477; Potency, µM (series often up to 59.8 µM), for the others: at the highest dose activity, negative = inhibition, hits mostly inhibitors; 230,000 tested, under 10 active; note: % of control where 0% means no effect
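Compounds were screened at multiple concentrations against a preformed CBF-beta(His)/RUNX1(biotin) complex (30 nM of each) for 15 min at room temperature, followed by 90 min with nickel and streptavidin beads and AlphaScreen reading.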
KCNH2 3.1 block – KCNH2 3.1 (human) potassium channel inhibition | activity change, % (tested at about 1.8 µM) | U2OS KCNH2 3.1, thallium flux FluxOr; active compounds read low | hit rate 0.95% among 340,000;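 active = maximum activity change below -70%; inconclusive = maximum activity change from -70% to -50%; inactive = maximum activity change above -50%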;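 note: thallium influx rate constant from kinetic fluorescence after stimulation buffer; % is set by controls: 0 for no effect and ±100 for the full control effect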
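FluxOr-based Tl+ influx in U2OS cells transduced with KCNH2 3.1 virus; rate constants normalized to DMSO controls.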
VDR inhibitor – inhibitors of human vitamin D receptor; P11473; VDR-SRC2-3 peptide fluorescence polarization, 2 h; Potency, µM, inactives show max response, negative = inhibition, usual class: inhibitors; hit rate 0.93% among 400,000; AID 504847; note: potency is the fitted concentration of half-maximal effect; % is set by controls: 0 for no effect and ±100 for the full control effect
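Two reagent solutions held at 4 deg C in the dark were dispensed, compounds pinned at 23 nl, and the mixture incubated 2 h at room temperature. Read-out: fluorescence polarization of VDR–SRC2-3 peptide binding.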
PLK1 PBD inh – blocks phosphopeptide binding to human PLK1 polo-box domain | P53350 | Plk1 PBD binding of FITC phosphopeptide, fluorescence polarization | Potency, µM, without a hit: max response, negative = inhibition, usual class: inhibitors | hit rate 2.8% among 360,000 | AID 720504; note: potency is the fitted concentration of half-maximal effect; series mostly up to about 57 µM; % is set by controls: 0 for no effect and ±100 for the full control effect; nearly all actives have a fitted effect of over 65% in size
* hit, by the source's call; ? = inconclusive; nt = no result shown. Unless noted, calls come from the whole dose curve; as a rule, active = well fitted curve in the direction sought with a large enough effect; inconclusive = small, poorly fitted or top-dose-only effect, or another doubt; inactive = no such curve, though single readings can be large; an effect the other way counts as inactive or inconclusive.

SMILES	MBNL1-CUG inh	KCNH2 WT inh	CBFb-RUNX1 inh	KCNH2 3.1 block	VDR inhibitor	PLK1 PBD inh
COc1ccc(N2CCN(CC(=O)NCc3ccccc3)CC2)cc1	-12%	-3	12%	13	-19%	3%
O=C(CSc1nc(=O)[nH]c2c1CCCC2)Nc1ccc(Cl)c(Cl)c1	nt	nt	nt	nt	12%	nt
CCN1CCN(c2oc(COc3ccc(-c4ccccc4)cc3)nc2C#N)CC1	5%	29	?	-71*	7%	-9%
CCCN1C(=O)S/C(=C/c2ccc(N3CCOCC3)o2)C1=O	?	16	5%	-4	89µM*	105%
Cc1cc(C)cc(NC(=O)COC(=O)CCCC2=NS(=O)(=O)c3ccccc3N2)c1	-9%	-110*	-1%	1	-12%	-10%
COc1cccc(NC(=O)CSc2nnc(-c3ccco3)c(-c3ccco3)n2)c1	?	5	nt	23	89µM*	13µM*
CCCn1c(SCC(=O)N2CCCC(C)C2)nnc1-c1cccnc1 (centres undefined)	-5%	8	-16%	11	-13%	30µM*
CS(=O)(=O)N1CCCC(C(=O)Nc2ccccc2F)C1 (centres undefined)	-2%	-3	nt	4	-3%	-9%
Cc1ccc(Sc2cc(C(=O)NCCN(C)C)c3ccccc3n2)cc1	17%	6	nt	-96*	-15%	-1%
O=C1Nc2ccc(Br)cc2/C1=C/C1CC=CCC1 (centres undefined)	-5%	-10	-3%	-3	71µM*	-18%
CN1CCN(NC(=O)c2cn(-c3ccccc3)nc2-c2cccs2)CC1	-6%	nt	9%	-3	-9%	?
O=C(Nc1cc(S(=O)(=O)Nc2ccc(Cl)cc2)ccc1N1CCCCC1)c1ccc(F)cc1	-5%	-7	2%	2	?	12µM*
CSc1ccccc1NC(=O)CN(C)Cc1c(O)ccc2ccccc12	4%	-1	nt	18	?	11µM*
CCn1c(C)nnc1SCC(=O)Nc1ccc2c(c1)OCCO2	5%	-26	nt	4	-26%	-15%
COc1cc(-c2nn3c(COc4ccccc4)nnc3s2)cc(OC)c1OC	9%	2	-4%	-10	?	27µM*
Cc1ccc(CCNC(=O)C2CCCN(S(=O)(=O)c3c(C)nn(C)c3C)C2)cc1 (centres undefined)	-5%	6	4%	-8	-9%	27µM*
CCOC(=O)c1sc(=S)n(-c2ccc(OC)cc2)c1N	?	13	-7%	4	9%	-11%
COc1ccc(OC)c(-c2csc(NC(=O)Cc3ccc(F)cc3)n2)c1	-4%	-7	nt	-12	2%	-7%
CC(C)(C)NC(=O)Cn1c(SCC(N)=O)nc2ccccc21	-11%	-6	7%	-89*	?	15µM*
CCOc1ccccc1NC(=O)CCc1c(C)nc2c3cccnc3nn2c1C	nt	nt	nt	nt	-5%	nt
Cc1ccc(S(=O)(=O)NNc2nc3ccccc3nc2C(F)(F)F)cc1	12%	27	-8%	28	?	8.4µM*
COc1ccc(C(=O)N=c2nc(-c3ccccc3)n(-c3ccccc3)s2)cc1	nt	nt	nt	nt	-13%	nt
COc1ccccc1NC(=O)CN1CCN(CC(=O)Nc2ccc(F)cc2)CC1	7%	-36	3%	?	-5%	-11%
CCCc1nnc(NC(=O)CCCN2C(=O)c3ccccc3C2=O)s1	-5%	0	8%	4	-2%	27µM*
O=S(=O)(Nc1cccc2ccccc12)c1cccs1	6%	0	nt	-3	9%	-3%
SMILES	MBNL1-CUG inh	KCNH2 WT inh	CBFb-RUNX1 inh	KCNH2 3.1 block	VDR inhibitor	PLK1 PBD inh
O=C(Nc1ccccc1)c1ccc2c(O)c(S(=O)(=O)c3ccc(Cl)cc3)c(=O)[nH]c2c1	nt	nt	nt	nt	19%	nt
O=C(Nc1cccc(O)c1)c1cc2nc(-c3ccc(Br)cc3)cc(C(F)(F)F)n2n1	nt	nt	nt	nt	-1%	nt
O=C(Oc1ccc(C(=S)N2CCOCC2)cc1Cl)c1ccccc1F	-2%	5	nt	-4	-29%	?
CC(Sc1nnc(C(F)(F)F)n1C)C(=O)Nc1ccc(N2CCOCC2)cc1 (centres undefined)	nt	-140*	nt	-186*	11%	-3%
CC(C)=CCC/C(C)=C/CC/C(C)=C/CC/C=C(\C)CC/C=C(\C)CCC=C(C)C	nt	nt	nt	nt	-8%	nt
CCCCc1nn2c(=O)cc(COC(=O)c3cccc(Cl)c3)nc2s1	nt	nt	nt	nt	14%	nt
COc1ccc(/C=C2\C(=O)OCc3cc(OC)c(OC)cc32)cc1OC	18%	8	5%	13	-8%	-12%
Cc1ccc(OCCn2cc(C(=S)N3CCCC3)c3ccccc32)cc1C	31%	-11	6%	-2	-15%	3µM*
O=C(c1ccccc1)C(CN1CCCCC1)c1ccccc1 (centres undefined)	nt	-4	nt	-11	25µM*	?
COc1cc(Cl)c(C)cc1N1C(=O)CN(Cc2ccccc2)C1=S	4%	14	nt	2	-25%	24µM*
COc1cc(C2/C(=C(\O)c3ccc4c(c3)CC(C)O4)C(=O)C(=O)N2CC2CCCO2)cc(OC)c1OC (centres undefined)	4%	-9	nt	-2	-6%	-3%
Nc1ccc(N2CCOCC2)c2nonc12	?	18	13%	3	89µM*	-4%
Cc1ccc(-c2cn3c(n2)sc2cc(C(=O)NC4CCCCC4)ccc23)cc1	nt	nt	nt	nt	12%	nt
Fc1ccc(-c2cc(-c3nc(-c4ccc(Cl)cc4)no3)[nH]n2)cc1	nt	nt	nt	nt	3%	nt
CCOC(=O)c1cn(CC)c2cc(N3CCN(C)CC3)c(F)cc2c1=O	-3%	-4	nt	-5	-3%	2%
Cc1c(NC(=O)c2ccc(F)cc2)c(=O)n(-c2ccccc2)n1C	3%	29	4%	3	-15%	-5%
Cc1ccc(C(=O)N/C(=C/c2cccs2)C(=O)NCCCn2ccnc2)cc1	?	-209*	-6%	-82*	-2%	-2%
CCOc1ccccc1NC(=O)C(c1ccccc1)N1CCN(CC(=O)N2CCOCC2)CC1 (centres undefined)	nt	-3	nt	-83*	16%	5%
COc1ccc(/C=C2\C(=O)NC(=O)c3ccccc32)cc1OC	nt	3	nt	?	?	4.7µM*
C/C(=N\NC(=O)c1c(Cl)c(C)nn1C)c1cccc(NC(=O)COc2ccc(Cl)cc2)c1	2%	-1	0%	-82*	-1%	-3%
S=c1[nH]c(-c2ccccc2)cs1	-3%	-19	-14%	-2	?	21µM*
O=C(CSc1ccc(Br)cc1)Nc1cccc(S(=O)(=O)N2CCOCC2)c1	nt	-12	nt	2	?	6µM*
Cc1ccc2nc(Cl)c(-c3ccccc3)cc2c1	nt	2	nt	20	10%	-3%
CCOCc1nnc(NC(=O)c2cc(Cl)ccc2OC)s1	0%	4	-10%	29	2%	-5%
